# Results reported in PMC7862700, “An all-to-all approach to the identification of sequence-specific readers for epigenetic DNA modifications on cytosine”.
# Legend:
# Assay in all cases: DAPPL (digital affinity profiling via proximity ligation, sequencing); 10 mM Tris-HCl pH 7.5, 50 mM NaCl, 1 mM DTT, 4% glycerol, room temperature, 30 min; GST-TFs on glutathione beads, 16-mer random dsDNA library, 0.1% formaldehyde crosslink after washing; high values mean tight binding
# FLI1 = target: T1, FLI1 (Homo sapiens, UniProt Q01543 1-452); conditions: protein: recombinant; tags: N-terminal GST; dsDNA, one strand shown
# T1 sequence: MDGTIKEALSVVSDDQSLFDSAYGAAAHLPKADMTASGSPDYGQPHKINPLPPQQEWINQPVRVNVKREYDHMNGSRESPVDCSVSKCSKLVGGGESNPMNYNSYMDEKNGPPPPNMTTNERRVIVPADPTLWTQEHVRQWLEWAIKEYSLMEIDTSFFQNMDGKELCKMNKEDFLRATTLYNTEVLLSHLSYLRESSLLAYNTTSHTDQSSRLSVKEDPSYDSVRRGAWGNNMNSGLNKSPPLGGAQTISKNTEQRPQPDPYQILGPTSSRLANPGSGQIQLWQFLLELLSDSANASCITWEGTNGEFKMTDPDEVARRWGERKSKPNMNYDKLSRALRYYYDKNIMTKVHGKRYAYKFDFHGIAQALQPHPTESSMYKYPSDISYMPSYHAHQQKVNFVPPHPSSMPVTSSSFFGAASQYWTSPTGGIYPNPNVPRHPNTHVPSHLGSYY
# Outline: (§1)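 After expression in yeast as GST fusions, human transcription factors were bound to glutathione beads, DNA-barcoded and mixed with a tag-only sample. The pools were incubated with 200 nmole of a 16-mer random double-stranded DNA library in Tris/NaCl/DTT/glycerol buffer (30 min, room temperature), washed and crosslinked with 0.1% formaldehyde. Proximity ligation with BsaI/T4 ligase ran for 1 h at 37 °C, before PCR amplification and sequencing on an Illumina NextSeq500. Binding signal is a hexamer's read frequency for a factor divided by its frequency for the tag-only sample.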
# ELK1 = target: T2, ELK1 (Homo sapiens, UniProt P19419 1-428); conditions: protein: recombinant; tags: N-terminal GST; dsDNA, one strand shown
# T2 sequence: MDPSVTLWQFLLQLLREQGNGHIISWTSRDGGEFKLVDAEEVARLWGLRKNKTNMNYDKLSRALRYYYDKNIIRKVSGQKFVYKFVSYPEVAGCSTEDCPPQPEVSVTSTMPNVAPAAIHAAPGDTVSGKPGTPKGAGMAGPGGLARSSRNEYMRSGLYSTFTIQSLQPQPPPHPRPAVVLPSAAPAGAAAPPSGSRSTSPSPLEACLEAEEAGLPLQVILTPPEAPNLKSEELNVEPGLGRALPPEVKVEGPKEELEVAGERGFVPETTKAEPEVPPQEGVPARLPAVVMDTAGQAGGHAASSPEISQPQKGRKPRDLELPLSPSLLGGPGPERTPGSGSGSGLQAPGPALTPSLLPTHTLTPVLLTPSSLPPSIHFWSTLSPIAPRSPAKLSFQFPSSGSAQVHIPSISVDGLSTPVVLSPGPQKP
# Outline: as §1
# GABPA = target: T3, GABPA (Homo sapiens, UniProt Q06546 1-454); conditions: protein: recombinant; tags: N-terminal GST; dsDNA, one strand shown
# T3 sequence: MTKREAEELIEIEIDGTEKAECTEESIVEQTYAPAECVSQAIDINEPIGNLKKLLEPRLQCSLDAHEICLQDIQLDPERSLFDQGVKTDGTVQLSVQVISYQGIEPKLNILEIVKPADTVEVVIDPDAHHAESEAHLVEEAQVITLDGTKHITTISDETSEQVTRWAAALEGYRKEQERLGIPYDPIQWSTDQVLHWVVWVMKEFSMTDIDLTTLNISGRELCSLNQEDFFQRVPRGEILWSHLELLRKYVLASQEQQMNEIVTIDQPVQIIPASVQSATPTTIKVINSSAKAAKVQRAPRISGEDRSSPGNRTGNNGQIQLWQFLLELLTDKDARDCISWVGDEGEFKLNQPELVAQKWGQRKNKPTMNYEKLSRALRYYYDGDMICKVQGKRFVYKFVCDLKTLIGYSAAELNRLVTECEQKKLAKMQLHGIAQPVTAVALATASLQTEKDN
# Outline: as §1
# ERG = target: T4, ERG (Homo sapiens, UniProt P11308 1-479); conditions: protein: recombinant; tags: N-terminal GST; dsDNA, one strand shown
# T4 sequence: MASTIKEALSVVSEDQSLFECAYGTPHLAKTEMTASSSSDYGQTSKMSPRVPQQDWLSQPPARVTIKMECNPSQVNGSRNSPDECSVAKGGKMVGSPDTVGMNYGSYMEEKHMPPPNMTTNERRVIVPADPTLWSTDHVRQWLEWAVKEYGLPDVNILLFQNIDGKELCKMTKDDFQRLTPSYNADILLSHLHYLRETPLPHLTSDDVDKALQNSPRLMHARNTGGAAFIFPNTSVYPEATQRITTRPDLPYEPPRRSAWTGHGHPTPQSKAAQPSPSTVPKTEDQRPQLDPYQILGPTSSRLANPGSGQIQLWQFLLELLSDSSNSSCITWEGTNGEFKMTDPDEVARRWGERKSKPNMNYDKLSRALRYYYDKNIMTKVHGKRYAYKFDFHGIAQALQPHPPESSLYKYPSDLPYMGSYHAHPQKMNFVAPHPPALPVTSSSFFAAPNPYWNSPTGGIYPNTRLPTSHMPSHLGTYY
# Outline: as §1
# ELF1 = ELF1 (Homo sapiens, UniProt P32519 1-619); conditions: protein: recombinant; tags: N-terminal GST; dsDNA, one strand shown
# ELF1, sequence (P32519 whole entry): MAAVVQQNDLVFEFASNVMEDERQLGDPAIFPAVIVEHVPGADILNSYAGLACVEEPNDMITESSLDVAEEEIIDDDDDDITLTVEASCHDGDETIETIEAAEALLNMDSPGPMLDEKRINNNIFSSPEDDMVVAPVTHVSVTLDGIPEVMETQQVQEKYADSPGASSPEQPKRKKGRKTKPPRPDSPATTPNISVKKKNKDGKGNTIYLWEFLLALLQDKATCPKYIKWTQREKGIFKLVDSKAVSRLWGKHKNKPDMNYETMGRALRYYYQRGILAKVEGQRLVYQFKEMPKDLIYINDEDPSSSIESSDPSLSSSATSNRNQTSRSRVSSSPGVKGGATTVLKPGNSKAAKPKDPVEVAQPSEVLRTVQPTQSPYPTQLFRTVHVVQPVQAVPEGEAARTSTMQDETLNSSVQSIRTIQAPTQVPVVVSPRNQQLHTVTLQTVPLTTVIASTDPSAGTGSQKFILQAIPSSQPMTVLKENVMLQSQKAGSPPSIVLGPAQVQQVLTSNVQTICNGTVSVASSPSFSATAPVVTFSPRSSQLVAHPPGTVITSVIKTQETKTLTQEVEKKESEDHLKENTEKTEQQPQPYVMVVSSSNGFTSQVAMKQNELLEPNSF
# Outline: as §1
# EHF = target: T5, EHF (Homo sapiens, UniProt Q9NZC4 1-300); conditions: protein: recombinant; tags: N-terminal GST; dsDNA, one strand shown
# T5 sequence: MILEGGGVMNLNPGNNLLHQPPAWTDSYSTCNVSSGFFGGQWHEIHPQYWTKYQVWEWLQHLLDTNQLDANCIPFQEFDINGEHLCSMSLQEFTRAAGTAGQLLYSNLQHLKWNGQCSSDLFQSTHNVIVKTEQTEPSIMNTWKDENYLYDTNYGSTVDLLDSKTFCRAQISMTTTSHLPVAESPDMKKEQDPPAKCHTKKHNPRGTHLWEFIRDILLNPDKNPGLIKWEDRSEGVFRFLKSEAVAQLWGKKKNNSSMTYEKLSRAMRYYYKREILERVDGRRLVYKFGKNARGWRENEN
# Outline: as §1
# SPI1 = SPI1 (Homo sapiens, UniProt P17947 1-270); conditions: protein: recombinant; tags: N-terminal GST; dsDNA, one strand shown
# Outline: as §1
# SPIB = SPIB (Homo sapiens, UniProt Q01892 1-262); conditions: protein: recombinant; tags: N-terminal GST; dsDNA, one strand shown
# SPIB, sequence (Q01892 whole entry): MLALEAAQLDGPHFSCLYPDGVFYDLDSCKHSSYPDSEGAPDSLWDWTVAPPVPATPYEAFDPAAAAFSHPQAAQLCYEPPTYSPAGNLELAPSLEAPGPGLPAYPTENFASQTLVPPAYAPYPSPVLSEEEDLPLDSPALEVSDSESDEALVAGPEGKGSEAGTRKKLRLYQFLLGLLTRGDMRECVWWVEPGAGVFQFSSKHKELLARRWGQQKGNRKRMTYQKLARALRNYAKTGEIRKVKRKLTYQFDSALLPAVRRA
# Outline: as §1
# ELK3 = target: T6, ELK3 (Homo sapiens, UniProt P41970 1-407); conditions: protein: recombinant; tags: N-terminal GST; dsDNA, one strand shown
# T6 sequence: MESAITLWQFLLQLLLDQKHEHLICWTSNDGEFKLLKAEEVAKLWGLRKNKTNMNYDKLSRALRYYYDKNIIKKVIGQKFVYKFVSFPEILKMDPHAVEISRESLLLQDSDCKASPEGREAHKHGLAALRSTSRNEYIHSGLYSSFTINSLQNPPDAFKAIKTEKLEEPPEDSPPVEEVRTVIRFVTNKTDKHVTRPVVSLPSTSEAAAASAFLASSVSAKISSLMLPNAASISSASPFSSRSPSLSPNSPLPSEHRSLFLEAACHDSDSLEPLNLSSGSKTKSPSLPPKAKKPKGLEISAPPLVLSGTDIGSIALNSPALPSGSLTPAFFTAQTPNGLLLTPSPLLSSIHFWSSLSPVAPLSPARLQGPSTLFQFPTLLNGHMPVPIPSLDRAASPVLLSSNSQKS
# Outline: as §1
# FEV = target: T7, FEV (Homo sapiens, UniProt Q99581 1-238); conditions: protein: recombinant; tags: N-terminal GST; dsDNA, one strand shown
# T7 sequence: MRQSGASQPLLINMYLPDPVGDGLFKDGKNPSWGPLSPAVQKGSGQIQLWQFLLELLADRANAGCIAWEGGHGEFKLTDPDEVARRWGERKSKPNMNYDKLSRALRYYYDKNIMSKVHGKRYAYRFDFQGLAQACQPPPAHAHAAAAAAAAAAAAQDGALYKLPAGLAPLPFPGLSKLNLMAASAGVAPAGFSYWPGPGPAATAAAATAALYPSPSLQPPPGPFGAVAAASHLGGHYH
# Outline: as §1
# ETV5 = ETV5 (Homo sapiens, UniProt P41161 1-510); conditions: protein: recombinant; tags: N-terminal GST; dsDNA, one strand shown
# ETV5, sequence (P41161 whole entry): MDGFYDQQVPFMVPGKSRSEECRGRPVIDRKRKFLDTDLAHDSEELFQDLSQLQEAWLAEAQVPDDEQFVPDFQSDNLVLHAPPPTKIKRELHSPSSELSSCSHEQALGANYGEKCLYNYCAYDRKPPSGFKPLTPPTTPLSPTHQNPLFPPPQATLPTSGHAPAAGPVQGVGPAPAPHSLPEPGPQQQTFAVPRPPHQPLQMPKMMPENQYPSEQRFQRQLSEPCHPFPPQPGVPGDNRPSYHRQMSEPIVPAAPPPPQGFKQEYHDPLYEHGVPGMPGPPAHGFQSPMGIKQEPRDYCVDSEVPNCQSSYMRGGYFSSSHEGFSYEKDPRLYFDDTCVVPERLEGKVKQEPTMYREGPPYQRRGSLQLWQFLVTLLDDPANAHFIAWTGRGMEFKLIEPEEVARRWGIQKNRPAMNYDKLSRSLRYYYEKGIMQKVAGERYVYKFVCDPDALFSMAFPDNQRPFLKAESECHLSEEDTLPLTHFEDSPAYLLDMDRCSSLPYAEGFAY
# Outline: as §1
# HSF1 = HSF1 (Homo sapiens, UniProt Q00613 1-529); conditions: protein: recombinant; tags: N-terminal GST; chain copies: 3; dsDNA, one strand shown
# HSF1, sequence (Q00613 whole entry): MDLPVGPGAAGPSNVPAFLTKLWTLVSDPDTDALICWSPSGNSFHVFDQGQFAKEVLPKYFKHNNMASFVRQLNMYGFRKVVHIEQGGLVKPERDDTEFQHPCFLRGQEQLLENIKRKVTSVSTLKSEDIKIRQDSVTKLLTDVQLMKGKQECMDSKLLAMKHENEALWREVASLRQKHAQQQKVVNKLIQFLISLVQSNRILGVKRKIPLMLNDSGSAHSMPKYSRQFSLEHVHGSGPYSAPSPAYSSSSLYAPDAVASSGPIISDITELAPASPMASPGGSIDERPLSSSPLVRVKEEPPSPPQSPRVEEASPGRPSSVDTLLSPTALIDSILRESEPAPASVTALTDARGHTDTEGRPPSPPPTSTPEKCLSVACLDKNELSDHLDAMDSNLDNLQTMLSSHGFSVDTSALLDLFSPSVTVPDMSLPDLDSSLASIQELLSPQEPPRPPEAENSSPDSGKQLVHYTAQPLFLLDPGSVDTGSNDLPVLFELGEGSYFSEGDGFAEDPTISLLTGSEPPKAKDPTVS
# Outline: as §1
# SPIC = target: T8, SPIC (Homo sapiens, UniProt Q8N5J4 1-248); conditions: protein: recombinant; tags: N-terminal GST; dsDNA, one strand shown
# T8 sequence: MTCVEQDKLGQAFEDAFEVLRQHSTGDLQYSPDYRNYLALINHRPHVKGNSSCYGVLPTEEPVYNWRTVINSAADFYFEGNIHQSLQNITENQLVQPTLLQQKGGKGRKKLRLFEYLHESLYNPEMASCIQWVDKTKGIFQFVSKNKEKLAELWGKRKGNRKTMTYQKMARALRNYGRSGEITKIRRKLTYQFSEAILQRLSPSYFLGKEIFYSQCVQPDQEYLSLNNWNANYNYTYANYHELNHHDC
# Outline: as §1
# ELF4 = ELF4 (Homo sapiens, UniProt Q99607 1-663); conditions: protein: recombinant; tags: N-terminal GST; dsDNA, one strand shown
# ELF4, sequence (Q99607 whole entry): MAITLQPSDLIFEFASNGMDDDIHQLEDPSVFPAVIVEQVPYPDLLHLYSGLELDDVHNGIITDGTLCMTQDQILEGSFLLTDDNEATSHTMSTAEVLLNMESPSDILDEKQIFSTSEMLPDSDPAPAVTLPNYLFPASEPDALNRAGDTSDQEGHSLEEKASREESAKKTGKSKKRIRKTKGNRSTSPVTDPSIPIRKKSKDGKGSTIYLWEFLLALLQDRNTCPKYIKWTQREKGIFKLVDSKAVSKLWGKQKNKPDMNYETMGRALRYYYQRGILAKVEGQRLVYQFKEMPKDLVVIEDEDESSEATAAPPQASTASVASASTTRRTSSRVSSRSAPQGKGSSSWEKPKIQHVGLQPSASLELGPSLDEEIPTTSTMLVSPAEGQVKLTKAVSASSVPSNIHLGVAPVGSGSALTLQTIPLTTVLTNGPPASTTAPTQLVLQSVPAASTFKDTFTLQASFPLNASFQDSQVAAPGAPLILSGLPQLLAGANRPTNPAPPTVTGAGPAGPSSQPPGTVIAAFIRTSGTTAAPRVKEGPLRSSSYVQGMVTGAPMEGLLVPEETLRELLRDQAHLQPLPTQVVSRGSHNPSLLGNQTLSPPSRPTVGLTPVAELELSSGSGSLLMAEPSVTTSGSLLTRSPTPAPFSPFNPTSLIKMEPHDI
# Outline: as §1
# ELK4 = target: T9, ELK4 (Homo sapiens, UniProt P28324-2 1-405); conditions: protein: recombinant; tags: N-terminal GST; dsDNA, one strand shown
# T9 sequence: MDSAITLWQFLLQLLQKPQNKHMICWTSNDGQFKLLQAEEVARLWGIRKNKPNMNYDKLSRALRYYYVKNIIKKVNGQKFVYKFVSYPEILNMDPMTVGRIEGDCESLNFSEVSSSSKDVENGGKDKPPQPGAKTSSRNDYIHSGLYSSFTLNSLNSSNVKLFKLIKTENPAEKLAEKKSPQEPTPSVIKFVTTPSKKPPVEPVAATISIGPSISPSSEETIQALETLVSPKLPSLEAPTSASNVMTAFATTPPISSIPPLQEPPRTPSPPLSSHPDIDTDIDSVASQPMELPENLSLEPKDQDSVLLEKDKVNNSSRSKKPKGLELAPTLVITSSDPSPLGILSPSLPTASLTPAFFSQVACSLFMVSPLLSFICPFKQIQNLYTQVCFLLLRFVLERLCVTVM
# Outline: as §1
# ETV2 = target: T10, ETV2 (Homo sapiens, UniProt O00321 1-342); conditions: protein: recombinant; tags: N-terminal GST; dsDNA, one strand shown
# T10 sequence: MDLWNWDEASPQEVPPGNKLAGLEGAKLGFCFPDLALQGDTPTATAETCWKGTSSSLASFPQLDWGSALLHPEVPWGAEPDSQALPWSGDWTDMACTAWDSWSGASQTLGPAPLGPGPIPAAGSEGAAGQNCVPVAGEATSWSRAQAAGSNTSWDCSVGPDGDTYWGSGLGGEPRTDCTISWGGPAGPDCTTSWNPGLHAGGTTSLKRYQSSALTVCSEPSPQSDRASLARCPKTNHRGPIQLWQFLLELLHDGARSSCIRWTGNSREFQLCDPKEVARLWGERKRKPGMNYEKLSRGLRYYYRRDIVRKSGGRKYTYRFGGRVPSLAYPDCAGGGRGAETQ
# Outline: as §1
# ELF3 = target: T11, ELF3 (Homo sapiens, UniProt P78545 1-371); conditions: protein: recombinant; tags: N-terminal GST; dsDNA, one strand shown
# T11 sequence: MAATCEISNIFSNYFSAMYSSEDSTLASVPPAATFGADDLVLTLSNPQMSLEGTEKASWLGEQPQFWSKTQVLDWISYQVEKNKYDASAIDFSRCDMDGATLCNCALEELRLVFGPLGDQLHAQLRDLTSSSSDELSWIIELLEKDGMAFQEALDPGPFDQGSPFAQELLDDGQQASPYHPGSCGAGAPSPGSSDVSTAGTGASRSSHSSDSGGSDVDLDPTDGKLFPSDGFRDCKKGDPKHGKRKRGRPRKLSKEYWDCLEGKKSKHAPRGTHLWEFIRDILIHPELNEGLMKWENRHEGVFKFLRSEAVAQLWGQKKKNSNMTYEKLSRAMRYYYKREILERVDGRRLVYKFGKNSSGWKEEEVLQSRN
# Outline: as §1
# CRX = CRX (Homo sapiens, UniProt O43186 1-299); conditions: protein: recombinant; tags: N-terminal GST; dsDNA, one strand shown
# CRX, sequence (O43186 whole entry): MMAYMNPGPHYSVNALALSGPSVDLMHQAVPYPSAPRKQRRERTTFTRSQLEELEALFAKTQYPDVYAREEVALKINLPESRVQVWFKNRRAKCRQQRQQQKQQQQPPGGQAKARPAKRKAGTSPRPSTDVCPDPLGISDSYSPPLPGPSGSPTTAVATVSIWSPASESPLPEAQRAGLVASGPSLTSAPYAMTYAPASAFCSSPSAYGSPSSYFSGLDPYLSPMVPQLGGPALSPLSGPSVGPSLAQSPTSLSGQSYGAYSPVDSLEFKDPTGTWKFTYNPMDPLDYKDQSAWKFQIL
# Outline: as §1
# ETV1 = ETV1 (Homo sapiens, UniProt P50549 1-477); conditions: protein: recombinant; tags: N-terminal GST; dsDNA, one strand shown
# ETV1, sequence (P50549 whole entry): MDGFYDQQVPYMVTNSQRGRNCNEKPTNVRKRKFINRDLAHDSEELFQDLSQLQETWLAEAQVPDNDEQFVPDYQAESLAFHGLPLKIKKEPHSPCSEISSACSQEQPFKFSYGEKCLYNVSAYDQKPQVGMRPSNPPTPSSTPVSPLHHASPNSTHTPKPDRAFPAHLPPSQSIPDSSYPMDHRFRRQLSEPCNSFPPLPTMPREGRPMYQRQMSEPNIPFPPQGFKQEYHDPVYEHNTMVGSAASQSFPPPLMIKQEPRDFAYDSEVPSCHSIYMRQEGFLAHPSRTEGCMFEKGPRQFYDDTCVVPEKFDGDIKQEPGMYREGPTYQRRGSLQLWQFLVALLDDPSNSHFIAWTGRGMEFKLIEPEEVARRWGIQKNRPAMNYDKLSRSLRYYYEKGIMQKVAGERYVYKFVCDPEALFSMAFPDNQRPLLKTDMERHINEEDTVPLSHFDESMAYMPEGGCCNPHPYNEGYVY
# Outline: as §1
sequence,measurement,setting,value
ATACAC,binding signal,FLI1,"1.18 fold enrichment (6-mer frequency, TF over GST control)"
same,binding signal,ELK1,"1.19 fold enrichment (6-mer frequency, TF over GST control)"
same,binding signal,GABPA,"1.25 fold enrichment (6-mer frequency, TF over GST control)"
same,binding signal,ERG,"1.25 fold enrichment (6-mer frequency, TF over GST control)"
same,binding signal,ELF1,"1.19 fold enrichment (6-mer frequency, TF over GST control)"
same,binding signal,EHF,"1.22 fold enrichment (6-mer frequency, TF over GST control)"
same,binding signal,SPI1,"1.23 fold enrichment (6-mer frequency, TF over GST control)"
same,binding signal,SPIB,"1.23 fold enrichment (6-mer frequency, TF over GST control)"
same,binding signal,ELK3,"1.21 fold enrichment (6-mer frequency, TF over GST control)"
same,binding signal,FEV,"1.24 fold enrichment (6-mer frequency, TF over GST control)"
same,binding signal,ETV5,"1.22 fold enrichment (6-mer frequency, TF over GST control)"
same,binding signal,HSF1,"1.01 fold enrichment (6-mer frequency, TF over GST control)"
same,binding signal,SPIC,"1.22 fold enrichment (6-mer frequency, TF over GST control)"
same,binding signal,ELF4,"1.24 fold enrichment (6-mer frequency, TF over GST control)"
same,binding signal,ELK4,"1.25 fold enrichment (6-mer frequency, TF over GST control)"
same,binding signal,ETV2,"1.24 fold enrichment (6-mer frequency, TF over GST control)"
same,binding signal,ELF3,"1.16 fold enrichment (6-mer frequency, TF over GST control)"
same,binding signal,CRX,"1.04 fold enrichment (6-mer frequency, TF over GST control)"
same,binding signal,ETV1,"1.31 fold enrichment (6-mer frequency, TF over GST control)"
